Source: PubChem BioAssay
The list is not random: actives were taken first. Their share in the collection is about 6.8%.
C diff HTS = blocks growth of Clostridium difficile | 86,000 compounds, 0.25% hits | AID 1259249 | Clostridium difficile clinical isolate growth, OD600, 24 h; active compounds read low | growth activity, negative = inhibition, % at 16 µg/mL (by protocol);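 active means mean growth activity at or below -80% and every replicate also at or below -80%; inconclusive means mean at or below -80% but some replicate above -80%; inactive means mean growth activity above -80%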;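 further: 0% = DMSO wells and -100% = levofloxacin 16 µg/mL wells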
Pf Dd2 growth = P. falciparum Dd2 growth inhibition; SYBR Green, 72 h; active compounds read low; activity change, % at 10 µM; 94,000 compounds, 2.3% hits; AID 1159554; in the data active means activity change below about -80%; inconclusive means no clear call, values can overlap the other calls
T cruzi growth-1 = T. cruzi proliferation inhibition | inhibition, % at 8.34 µM | AID 624255 | T. cruzi beta-gal in NIH3T3, GalScreen luminescence, 90 h | 77,000 compounds, 5.9% hits;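 active means mean inhibition above about 93%, with at least 55% of replicates each passing it, limit read from the data, passing the limit was not always enough; inconclusive means only one of those two conditions holds; inactive means neither condition holds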
T cruzi growth-2 = Trypanosoma cruzi proliferation inhibition; T. cruzi beta-gal in NIH3T3, GalScreen luminescence, 90 h; shares compounds with T cruzi growth-1; 5,600 compounds, 72% hits; inhibition, % at 8.35 µM;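 active means mean replicate inhibition above about 95% and at least 55% of replicates individually reaching it, limit read from the data; inconclusive means only one of the two criteria is met; inactive means neither criterion is met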
T cruzi growth-3 = Trypanosoma cruzi proliferation inhibition | T. cruzi beta-gal in NIH3T3, GalScreen luminescence, 90 h | AID 651740 | inhibition, % at 2.09 µM | 5,600 compounds, 21% hits | shares compounds with T cruzi growth-1;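 active means mean inhibition above about 95%, with at least 55% of replicates also reaching it, limit read from the data; inconclusive means meets just one of the two conditions; inactive means meets neither condition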;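 further: plate controls were neutral control median for no effect and positive control median for full effect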
3T3 cytotox = cytotoxicity in mouse NIH/3T3 fibroblasts; shares compounds with T cruzi growth-1; NIH/3T3 viability, CellTiter-Glo ATP luminescence, 90 h; cytotoxicity (signal decrease), % at 8.35 µM; 5,600 compounds, 14% hits;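 active means mean signal decrease across replicates above about 35% based on untreated-well scatter, with enough replicates individually passing, limit read from the data; inconclusive means no rule stated though some were filed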;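 further: 0% = median of neutral control wells and 100% = median of positive control wells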
NIH3T3 tox 2 = kills mouse NIH/3T3 fibroblasts; NIH/3T3 viability, CellTiter-Glo ATP luminescence, 90 h; 5,600 compounds, 56% hits; inhibition, % at 24.9 µM; shares compounds with T cruzi growth-1;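 active means mean loss of cell viability signal at or above a set limit, and enough replicates individually reaching it; inconclusive means meets only the mean limit or only the replicate share; inactive means meets neither condition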;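 further: 0% = median of neutral control wells and 100% = median of positive control wells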
Numbers without * were called inactive; ? = inconclusive; nt = no result given.

SMILES	C diff HTS	Pf Dd2 growth	T cruzi growth-1	T cruzi growth-2	T cruzi growth-3	3T3 cytotox	NIH3T3 tox 2
O=C(NCC[C@@H]1CC[C@H](NS(=O)(=O)c2cccc(F)c2)[C@@H](CO)O1)C1CCCC1	-1.8	-2.4	nt	nt	nt	nt	nt
C[C@@H](NC(=O)[C@@H]1[C@@H](CO)[C@@H]2Cn3c(cccc3=O)[C@H]1N2Cc1ccncc1)c1ccccc1	2.7	3.0	-1.3	nt	nt	nt	nt
O=S(=O)(c1ccccc1F)N1CC[C@H]2[C@H](CO)Nc3ccc(-c4ccc(F)cc4)cc3[C@H]21	3.6	3.5	90.1	nt	nt	nt	nt
CN(C)C(=O)C[C@H]1CC[C@H]2[C@@H](COC[C@H](O)CN2C(=O)c2ccncc2)O1	-3.6	nt	-63.7	nt	nt	nt	nt
O=C(NC1CCCCC1)N[C@H]1CC[C@H](CCNS(=O)(=O)c2ccccc2)O[C@@H]1CO	4.1	-32.6	-7.6	nt	nt	nt	nt
COc1ccccc1NC(=O)N1CCCCN2[C@@H](CO)[C@H](c3ccc(-c4cccc(C#N)c4)cc3)[C@@H]2C1	16.0	-39.1	92.5	nt	nt	nt	nt
CO[C@@H]1CN(C)C(=O)c2cc(NC(=O)c3ccc(Oc4ccccc4)cc3)ccc2OC[C@@H](C)NC[C@H]1C	-8.0	-45.1	-89.2	nt	nt	nt	nt
CO[C@H](CN(C)C(=O)C1CC1)[C@H](C)CN(C(=O)Nc1ccc(C(F)(F)F)cc1)[C@H](C)CO	nt	17.3	111.4*	34.6	-12.9	0.5	25.1*
Cc1noc(C)c1S(=O)(=O)Nc1ccc2c(c1)CC(=O)N([C@H](C)CO)C[C@H](C)[C@@H](CN(C)S(=O)(=O)c1c(C)noc1C)O2	-2.5	-12.1	20.1	nt	nt	nt	nt
C[C@@H]1CN([C@@H](C)CO)C(=O)c2cc(NC(=O)Nc3cccc4ccccc34)ccc2O[C@@H]1CN(C)Cc1ccc(Oc2ccccc2)cc1	11.2	-35.5	123.6*	98.7*	104.6*	29.3	27.3*
CO[C@H]1CN(C)C(=O)c2ccc(NS(=O)(=O)c3cccc(F)c3)cc2OC[C@H](C)N(Cc2cc(F)ccc2F)C[C@H]1C	nt	-26.5	nt	nt	nt	nt	nt
C[C@H](CO)N1C[C@H](C)[C@H](CN(C)Cc2cccc(C(=O)O)c2)Oc2cc(C3=CCCCC3)ccc2S1(=O)=O	-0.8	-31.4	50.4	nt	nt	nt	nt
C[C@H]1CN([C@@H](C)CO)C(=O)c2cc(Br)cnc2O[C@@H]1CN(C)C(=O)C1CCCCC1	0.7	0.6	nt	nt	nt	nt	nt
COc1ccc(NC(=O)Nc2ccc3c(c2)C(=O)N([C@@H](C)CO)C[C@H](C)[C@H](CN(C)C(=O)Cc2ccccc2)OCCCC[C@@H](C)O3)cc1	10.3	-74.8	20.8	nt	nt	nt	nt
COCC(=O)N(C)C[C@H]1Oc2ncc(-c3ccccc3F)cc2C(=O)N([C@@H](C)CO)C[C@@H]1C	-3.6	27.3	nt	nt	nt	nt	nt
C[C@@H]1CN([C@@H](C)CO)S(=O)(=O)c2ccc(C#CCN(C)C)cc2O[C@H]1CN(C)C(=O)C1CCC1	-3.1	-13.8	103.8*	108.0*	98.9*	-17.5	10.8
C[C@@H]1CN([C@H](C)CO)S(=O)(=O)c2ccc(C#CCN(C)C)cc2O[C@H]1CN(C)C(=O)C1CCC1	-0.9	-7.4	100.2*	?	100.4*	-1.1	2.5
COCC(=O)N(C)C[C@@H]1Oc2ncc(-c3ccccc3F)cc2C(=O)N([C@@H](C)CO)C[C@H]1C	-0.2	21.3	nt	nt	nt	nt	nt
CC(C)NC(=O)N(C)C[C@H]1Oc2c(NC(=O)Nc3ccc(C(F)(F)F)cc3)cccc2C(=O)N([C@@H](C)CO)C[C@@H]1C	5.5	-9.8	?	65.4	24.5	26.7	56.5*
COc1cccc(NC(=O)N(C)C[C@H]2Oc3ncc(C#Cc4ccccc4)cc3C(=O)N([C@@H](C)CO)C[C@H]2C)c1	8.6	-37.1	?	104.5*	51.5	2.3	38.3*
CN1c2ccc(-c3ccccc3F)cc2[C@H]2[C@H](CCN2S(=O)(=O)c2ccc(F)cc2)[C@@H]1CO	4.2	1.8	113.3*	98.8*	98.3*	18.9	79.8*
COc1ccc(CN(C)C[C@@H]2OCCCC[C@@H](C)Oc3ccc(NC(=O)Nc4ccc(F)cc4)cc3C(=O)N([C@H](C)CO)C[C@H]2C)cc1	15.5	-62.6	?	96.9*	111.1*	25.6	104.9*
COc1ccc(S(=O)(=O)N[C@@H]2CC[C@H](CC(=O)O)O[C@@H]2CO)cc1	-1.7	-1.3	10.6	nt	nt	nt	nt
C[C@@H]1CN([C@@H](C)CO)C(=O)c2cccc(NC(=O)C3CCOCC3)c2O[C@H]1CN(C)C(=O)Nc1ccc(C(F)(F)F)cc1	-2.7	8.9	98.8*	-41.7	16.9	4.4	29.2*
C[C@H]1CN([C@@H](C)CO)S(=O)(=O)c2ccc(C#Cc3ccccc3)cc2O[C@H]1CN(C)CC1CC1	16.7	-82.8*	117.1*	102.8*	52.0	33.7	105.4*
SMILES	C diff HTS	Pf Dd2 growth	T cruzi growth-1	T cruzi growth-2	T cruzi growth-3	3T3 cytotox	NIH3T3 tox 2
C[C@H]1CN([C@@H](C)CO)S(=O)(=O)c2ccc(C#CCN(C)C)cc2O[C@H]1CN(C)CC1CC1	nt	-38.5	110.5*	?	43.3	14.8	12.3
Cc1ccc(S(=O)(=O)Nc2ccc3c(c2)C(=O)N([C@H](C)CO)C[C@H](C)[C@H](CN(C)C(=O)Nc2cccc4ccccc24)OCCCC[C@@H](C)O3)cc1	-3.8	-60.4	62.1	nt	nt	nt	nt
C[C@@H]1CCCCO[C@@H](CN(C)C(=O)Cc2ccccc2)[C@H](C)CN([C@H](C)CO)C(=O)c2cc(NC(=O)Nc3ccccc3)ccc2O1	nt	-36.6	16.3	nt	nt	nt	nt
C[C@@H](O)C#Cc1cnc2c(c1)C(=O)N([C@@H](C)CO)C[C@H](C)[C@H](CN(C)C(=O)Cc1ccccn1)O2	-0.3	6.5	12.1	nt	nt	nt	nt
Cc1noc(C)c1NC(=O)Nc1ccc2c(c1)C(=O)N([C@@H](C)CO)C[C@H](C)[C@@H](CN(C)C(=O)Nc1cccc3ccccc13)O2	-1.4	31.0	nt	nt	nt	nt	nt
C[C@H](CO)N1C[C@H](C)[C@H](CN(C)Cc2ccccc2)Oc2cc(C3=CCCCC3)ccc2S1(=O)=O	nt	-9.1	?	100.4*	70.6	0.3	102.6*
Cc1noc(C)c1NC(=O)N(C)C[C@@H]1Oc2ccc(NC(=O)Cc3cn(C)c4ccccc34)cc2C(=O)N([C@H](C)CO)C[C@H]1C	nt	49.5	-140.2	nt	nt	nt	nt
Cc1ccc(S(=O)(=O)N(C)C[C@@H]2Oc3c(NC(=O)Nc4cccc5ccccc45)cccc3C(=O)N([C@@H](C)CO)C[C@H]2C)cc1	-10.6	-67.1	109.6*	-8.4	-14.2	-9.1	-8.8
